The list is not random: actives were taken first. Their share in the collection is about 7.4%.
NPC1 prom act: activators of NPC1 promoter. Potency, µM (doses to about 9.22 µM), hits mostly activators. AID 485313. Huh7 NPC1 promoter luciferase reporter, 24 h. 320,000 compounds, 2.4% hits; note: nearly all actives have a fitted effect of over 60% in size
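Stably transfected Huh7 (NPC1 promoter→luciferase), 1500 cells/well in Opti-MEM + 10% FBS, 2 h settle, then compound 24 h at 37 °C. Luminescence after 10 min with Amplite reagent.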
FLuc modulator: inhibits or activates purified firefly luciferase, miR-21 counter-screen | P08659 | purified FLuc, Km substrates, luminescence inhibition | Potency, µM (series often up to 57.5 µM), usual class: inhibitors | 360,000 compounds, 6.9% hits | AID 588342; note: nearly all actives have a fitted effect of over 55% in size
Target sequence (P08659 whole entry, looked up): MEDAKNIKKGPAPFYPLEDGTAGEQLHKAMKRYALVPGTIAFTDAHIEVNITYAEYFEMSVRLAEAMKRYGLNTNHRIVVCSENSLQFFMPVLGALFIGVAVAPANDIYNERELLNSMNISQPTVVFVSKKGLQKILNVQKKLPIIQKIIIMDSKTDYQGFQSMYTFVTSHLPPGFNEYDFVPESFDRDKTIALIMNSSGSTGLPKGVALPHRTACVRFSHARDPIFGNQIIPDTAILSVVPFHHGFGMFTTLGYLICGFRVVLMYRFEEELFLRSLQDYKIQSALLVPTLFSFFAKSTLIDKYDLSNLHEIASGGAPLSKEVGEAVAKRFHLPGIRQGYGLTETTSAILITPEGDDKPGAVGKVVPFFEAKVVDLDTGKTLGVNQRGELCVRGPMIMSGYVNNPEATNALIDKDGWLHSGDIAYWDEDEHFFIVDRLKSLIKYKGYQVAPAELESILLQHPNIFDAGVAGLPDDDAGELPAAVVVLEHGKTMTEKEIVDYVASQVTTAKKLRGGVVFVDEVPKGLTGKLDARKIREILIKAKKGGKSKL
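Purified P. pyralis luciferase, 10 nM final, with Km-level 10 uM D-luciferin and 10 uM ATP in 50 mM Tris acetate pH 7.5, 10 mM Mg acetate, 0.01% Tween-20, 0.05% BSA; 6-point qHTS titration about 60 µM downward; luminescence read.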
SMN2 splice up: increases expression of the SMN2 splice variant; HEK293 SMN2-luciferase splicing reporter, luminescence, 30-36 h; Potency, µM (highest dose often 46.1 µM), most hits filed as activators; 210,000 compounds, 2.8% hits; AID 1458; note: nearly all actives have a fitted effect of over 55% in size
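HEK293 cells carry an SMN2 minigene-luciferase reporter in which exon 7 inclusion puts luciferase in frame. Cells were seeded at 2000 cells/well, attached for 10-12 hours, then exposed to compounds for 30-36 hours at 37C before ONE-Glo luminescence.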
Rab9 promoter act: Rab9 promoter activation; 320,000 compounds, 2.8% hits; Huh7 Rab9 promoter-luciferase reporter, luminescence, 24 h; Potency, µM (doses to about 9.22 µM), usual class: activators; AID 485297; note: nearly all actives have a fitted effect of over 60% in size
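Huh7 cells stably carrying a Rab9 promoter-luciferase reporter, 1500 cells per well in OP-MEM I with 10% FBS, treated with compound 24 hours at 37C. Luciferase activity read by luminescence after 10 minutes with Amplite reagent.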
ELG1 genotox: induces genotoxicity in HEK293T cells with luciferase-tagged ELG1 | 330,000 compounds, 1.3% hits | Potency, µM (highest dose often 46 µM), most hits filed as activators | HEK293T ELG1-luciferase reporter, luminescence, 16 h | AID 504466; note: nearly all actives have a fitted effect of over 60% in size
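16 hr compound incubation (37 °C, 5% CO2) of HEK293T cells carrying luciferase-tagged ELG1; luciferase then measured by ONE-Glo luminescence after 30 min at RT.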
A number is an active result; 0 = inactive; ? = inconclusive; - = no result given; [ ] = remark or other dose. Calls come from the whole dose curve; as a rule, active = well fitted curve in the direction sought with a large enough effect; inconclusive = small, poorly fitted or top-dose-only effect, or another doubt; inactive = no such curve, though single readings can be large; an effect the other way counts as inactive or inconclusive.

SMILES | NPC1 prom act | FLuc modulator | SMN2 splice up | Rab9 promoter act | ELG1 genotox
CC(C)(C)C1CCc2nc(NC(=O)COc3ccccc3[N+](=O)[O-])sc2C1 (stereo not drawn) | - | 0 | - | - | -
COc1ccc(/C=C/C(=O)Nc2ccccc2C(=O)O)cc1 | 0.45µM | 0.43µM | 4µM | 3.2µM | ?
NNC(=O)CN1CCCc2ccccc21 | 0 | 12µM | 0 | 0 | ?
O=C(OCC(=O)c1cccs1)c1cccc(C(=O)OCC(=O)c2cccs2)n1 | 0 | 12µM | 0 | 0 | 0
O=c1[nH]c(-c2ccccn2)cc2ccccc12 | ? | 16.9µM | 15.8µM | ? | ?
Cc1ccc(C)c(CSc2nc3ccncc3n2CC(=O)Nc2ccc(N(C)C)cc2)c1 | - | ? | 0 | - | -
FC(F)Oc1ccccc1/C=N/n1cnc2ccccc21 | 0 | 24µM | ? | 0 | 0
Cc1ccc(F)cc1NC(=O)c1ccc(OCC2CCCO2)cc1 (stereo not drawn) | - | - | - | - | 0
Nc1nc(-c2ccc3c(c2)CCCC3)c(CC(=O)O)s1 | 0 | 24µM | - | 0 | 0
O=C(Nc1ccc(F)c(Cl)c1)C1CCN(S(=O)(=O)c2ccc3c(c2)CCCN3C(=O)C2CCC2)CC1 | - | 0 | - | - | -
Cc1sc2ccccc2[n+]1CCC(=O)O | - | - | 0[9.22 µM] | - | -
CC(=O)c1cnc2nc(SCc3ccccc3)nn2c1C | 4.5µM | - | - | 3.5µM | ?
CSc1nc(N)n2nc(-c3ccc(Cl)cc3)cc2n1 | 2µM | 0.67µM | - | 1.6µM | ?
CC(=O)N1[C@H](Cc2ccccc2)C=C[C@]1(C)C(=O)O | - | - | 0 | - | -
CCc1c(C(=O)NCCc2ccc(N3CCCCC3)cc2)[nH]c2ccc(Cl)cc12 | 0 | - | - | 0 | -
CC(=O)Nc1ccc(S(=O)(=O)N2CCc3nc(COc4ccccc4)c4c(c3C2)CO[C@@H](C)C4)cc1 | - | - | 0[9.22 µM] | - | -
COc1ccc(OCc2nc(C#N)c(NCc3ccccc3Cl)o2)cc1 | - | 0 | 0 | - | -
COc1cccc(C(=O)N/N=C/c2cn[nH]c2-c2ccc(OC)cc2OC)c1 | 0 | 15µM | 0 | 0 | 0
Cc1cc(C)n2nc(Nc3ccccc3)cc2n1 | 0 | 17µM | 0 | 0 | 0
CCOC(=O)c1sc(-c2ccc(F)cc2)cc1N | ? | 9.53µM | ? | 2.51µM | 14.1µM
Cc1cc(Nc2cccc(C(F)(F)F)c2)nc2ccc(NC(=O)Cc3ccc(Cl)cc3)cc12 | - | 0 | - | - | -
CCc1ccc(NC(=O)C(=O)NCC2CCCO2)cc1 (stereo not drawn) | 3.55µM | ? | 11.2µM | 1.41µM | 0
Cc1cccc(NC(=O)c2cccc(C(=O)Nc3cccc(C)c3)c2)c1 | 0 | 0 | - | 0[1.84 µM] | 0
O=C(Nc1ccc(N2CCOCC2)c(F)c1)c1cccs1 | 0.5µM | 4.3µM | - | 0.4µM | 6.5µM
COc1ccc(N2CCN(C(=O)c3ccc(NC(=O)c4nsc5ccccc45)cc3)CC2)cc1 | - | 6.7µM | - | - | -
SMILES | NPC1 prom act | FLuc modulator | SMN2 splice up | Rab9 promoter act | ELG1 genotox
CCOc1ccc(-c2cccc(NC(=O)COc3ccccc3)c2)nn1 | 0 | 15µM | - | 0 | 0
CCCCN(C)CCNC(=O)c1cc2c(=O)n(C)c3ccccc3c2n1C | - | 0 | 0 | - | -
COc1ccc2oc(C(=O)c3ccccc3)c(N)c2c1 | 2µM | 3µM | 11µM | 2µM | ?
N=c1oc2cc(O)ccc2cc1C(=O)Nc1ccc(Cl)cc1 | 2.24µM | 3.01µM | - | 3.16µM | ?
Nc1nc2ccc([N+](=O)[O-])cc2[nH]1 | 0 | 0 | - | 0 | 0
CC(=O)c1cnc2cc(C)nn2c1C | 0 | 0 | 0 | 0 | 0
Cn1c2ccccc2c2cc([N+](=O)[O-])ccc21 | 0 | 0 | - | 0 | 0
C(=N\Nc1nccc(-c2cccnc2)n1)/c1ccccc1 | 1.8µM | 4.8µM | - | 1.3µM | 0
COC(=O)c1nnc(C(=O)NCc2ccccc2)c2[nH]c3ccccc3c12 | - | - | 0 | - | -
Cc1noc(NS(=O)(=O)c2ccc(NC(=O)/C=C/c3ccc(Br)cc3)cc2)c1C | 0 | ? | - | 0 | 0
CCOc1ccc(CNC(=O)c2ccc(NC(=O)C3=CSCCO3)cc2)cc1 | 0 | 0 | - | 0 | 0[9.26 µM]
CCOC(=O)c1cc(NC(=O)COC)ccc1O | 0 | 0 | - | 0 | 0
Nc1nc(-c2ccccc2)c(N=Nc2ccccc2Cl)s1 | 0 | ? | 0 | 0 | 0
Cc1ccc(C)c(NC(=O)CSc2nccn2-c2cccc(C)c2C)c1 | - | 0 | - | - | -
O=C(Nc1nccs1)c1ccc(COc2ccccc2)o1 | 2.5µM | ? | - | 4.5µM | ?
NC(=O)c1ccccc1OCc1nc2ccccc2s1 | ? | 3.01µM | - | ? | ?
CCN(CC)C(=O)CSc1nc2ccc(NC(=O)CSc3nccn3C)cc2s1 | 0 | 19µM | 0 | 0 | 0
O=C(Nc1ccc(-c2ccc3nncn3n2)cc1)C1CCCC1 | 0 | 19µM | ? | 0 | 0
COc1ccccc1C(=O)Nc1cccc(NC(=O)c2ccccc2OC)n1 | 0 | ? | - | 0 | 0
COc1ccc(CN(C(=O)Cn2nnc(-c3ccc(C)o3)n2)C(C(=O)NCC2CCCO2)c2ccco2)cc1 (stereo not drawn) | ? | 0.19µM | - | ? | ?
CN1c2ccccc2C(=O)/C(=C\Nc2ccc(F)cc2F)S1(=O)=O | 0 | 2.4µM | - | 0 | 0
Cn1c(SCC(=O)N2CCCc3ccccc32)ncc(C(=O)Nc2ccc(Cl)cc2)c1=O | - | 0 | - | - | -
CC[n+]1c(/C=C/c2cc([N+](=O)[O-])ccc2O)ccc2ccccc21 | 0 | 0 | - | 0 | 0
CCOC(=O)c1sc(/N=C/c2ccc(O)cc2O)cc1C | 0 | 1.35µM | 0 | 0 | 0
CCc1ccccc1NC(=O)NC(CC)Cn1nnc2ccccc2c1=O (stereo not drawn) | - | 0 | 0 | - | -
SMILES | NPC1 prom act | FLuc modulator | SMN2 splice up | Rab9 promoter act | ELG1 genotox
O=C(Nc1cccn(Cc2c(Cl)cccc2Cl)c1=O)C1CC1 | 0 | 0 | 0 | 0 | 0
COc1ccc(NC(=O)COC(=O)CCCOc2ccc(Cl)cc2Cl)cc1Cl | 0 | 15µM | 0 | 0 | 0
COc1ccc(Cl)cc1NC(=O)CSc1nnc2[nH]c(=O)cc(-c3ccccc3)n12 | - | 1.2µM | - | - | -
C/C(=N/NS(=O)(=O)c1ccc(C)cc1)P(=O)(O)O | - | - | 0[9.22 µM] | - | -
CC(=O)Nc1cccc(C(=O)/C=C/c2ccc(Br)cc2)c1 | 0 | ? | 0 | 0 | 0
Cc1cc(NC2CCCC2)n2nc(C)c(-c3ccccc3)c2n1 | 0 | 19µM | - | ? | ?
CSc1nc2nc(-c3ccccc3)cc(=O)n2[nH]1 | 0 | 6.7µM | ? | 0 | ?
Cc1ccc(-c2nnc(Nc3ccc4c(c3)OCO4)c3ccccc23)cc1S(=O)(=O)NC(C)C | 0 | 5.36µM | 0 | 0 | 0
CCC1Oc2ccccc2N(CC(=O)NCc2cc(OC)ccc2OC)C1=O (stereo not drawn) | - | 0 | - | - | -
CSCCC(=O)N1CCCC(CNC(=O)c2ccc(-c3ccccc3)cc2)C1 (stereo not drawn) | 0 | 12µM | 0 | 0 | 0
CCOc1ccc(NC(=O)CC2C(=O)N(c3ccccc3)C(=O)N2Cc2cccc(OC)c2)cc1 (stereo not drawn) | - | 0 | - | - | -
Cc1ccc(-n2nnc(-c3cc4ccccc4nc3Cl)n2)cc1 | ? | 6µM | - | 4.5µM | ?
Cc1cc(C(=O)N/N=C/c2cccn2C)n[nH]1 | 0 | ? | ? | ? | 0
Cc1cc(NC(=O)CSc2ccccn2)cc(NC(=O)CSc2ccccn2)c1 | 0 | 0 | - | 0 | 0

Assay outcomes from PubChem BioAssay.
